Screening results from PubChem.
This is a sample that favours compounds with a hit; in the whole collection about 2% have one here.
S1P2 antag: antagonists of human S1P2 receptor; 0.21% of 97,000 active; O95136; inhibition, % at 5 µM; cell-based S1P2 antagonist assay, inhibition at 5 uM; in the data active means inhibition above about 45%;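 further: CRE beta-lactamase reporter cells expressing human S1P2 stimulated with S1P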
S1P2 ag: S1P2 (human) receptor agonism; 0.46% of 97,000 active; activation, % at 4.5 µM; S1P2-expressing cell line, agonist reporter read-out; O95136; in the data active means activation above about 16%
GALR2 ag: GALR2 (human) receptor agonism; GALR2-expressing cells, agonist activation read-out; activation, % (no concentration beside the values); 0.48% of 140,000 active; AID 803; in the data active means activation above about 5%, passing the limit was not always enough
PLAP activator: activators of human placental alkaline phosphatase; purified PLAP enzyme, luminescent substrate read-out; active compounds read high; activation fold at 20 µM; AID 696; P05187; 1.2% of 96,000 active; in the data active means activation fold above about 2
Target sequence (P05187 whole entry, looked up): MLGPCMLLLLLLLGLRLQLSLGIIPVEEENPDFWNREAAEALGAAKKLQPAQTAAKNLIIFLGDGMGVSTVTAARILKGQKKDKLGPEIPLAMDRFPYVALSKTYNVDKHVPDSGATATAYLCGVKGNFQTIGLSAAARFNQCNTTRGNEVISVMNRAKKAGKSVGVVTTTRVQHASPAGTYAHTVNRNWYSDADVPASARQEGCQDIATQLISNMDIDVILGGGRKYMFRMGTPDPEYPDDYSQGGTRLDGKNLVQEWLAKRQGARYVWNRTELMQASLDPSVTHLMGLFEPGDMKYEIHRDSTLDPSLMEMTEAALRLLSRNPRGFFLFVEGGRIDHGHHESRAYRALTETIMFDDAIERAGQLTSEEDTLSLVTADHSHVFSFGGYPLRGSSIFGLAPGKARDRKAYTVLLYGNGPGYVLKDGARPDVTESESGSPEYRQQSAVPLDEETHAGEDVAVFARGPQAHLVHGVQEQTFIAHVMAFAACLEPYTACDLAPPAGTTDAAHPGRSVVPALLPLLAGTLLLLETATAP
GALR2 antag: antagonists of human galanin receptor 2 (GALR2) | GALR2-expressing cells, antagonist mode | inhibition, % at 4 µM | 0.39% of 140,000 active | AID 828;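 further: cells stimulated with galanin 1-16 at roughly its EC80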
GALR2 blk conf: GALR2 (human) antagonism confirmed | inhibition, % at 4 µM | shares compounds with GALR2 antag | GALR2-expressing cells, antagonist mode, inhibition | 60% of 480 active;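 further: cells stimulated with galanin at about its EC80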
BLA inh counter: beta-lactamase inhibition, GALR2 counterscreen; inhibition, % at 4.2 µM; 36% of 480 active; shares compounds with GALR2 antag; CHO NFAT-BLA reporter, beta-lactamase FRET, thapsigargin-stimulated;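 active means inhibition above the mean inhibition across tested compounds plus 3 SD, cut at about 27% in these data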
A number is an active result; . = inactive; / = not tested or not shown. Unless noted, no stated cut-off is given here; in the data, active means inhibition above about 27%; inactive means the rest.

SMILES | S1P2 antag | S1P2 ag | GALR2 ag | PLAP activator | GALR2 antag | GALR2 blk conf | BLA inh counter
Cc1sc2ncnc(NCCc3ccc(S(N)(=O)=O)cc3)c2c1C | 62.8 | . | . | . | 36.7 | 47.2 | .
CCc1ccc(-c2ccc(C(=O)C(F)(F)F)[nH]2)cc1 | . | . | . | . | . | / | /
Cc1ccc(S(=O)(=O)/N=C2/C=C(Sc3ncn[nH]3)C(=O)c3ccccc32)c(C)c1 | / | / | . | / | 27.1 | . | .
CCC(NC(=O)Nc1nnc(C(F)(F)F)s1)(C(F)(F)F)C(F)(F)F | 74.8 | . | . | . | 58.9 | 39.4 | .
CCCSc1nnc(NC(=O)c2sc3nc(-c4cccs4)ccc3c2N)s1 | 55.2 | . | . | . | 37.6 | . | 33.9
Cc1ccc(-c2csc(NC(=O)C3=NN(c4ccccc4)C(=O)CC3)n2)cc1 | / | / | . | / | 28.3 | . | .
O=C(Oc1ccccc1/C=C\C(=O)c1cc2ccccc2o1)c1ccccc1 | / | / | . | / | 27.4 | . | .
CC(C)c1c(C#N)c(N)nc(SCC(=O)c2cc3ccccc3oc2=O)c1C#N | / | / | . | . | . | / | /
CCOC(=O)N1CCC(n2c(SCC(=O)Nc3nccs3)nc3ccsc3c2=O)CC1 | . | . | . | . | . | / | /
COc1cccc(C(=O)c2sc(NC(C)C)nc2N)c1 | / | / | . | / | 39.9 | . | .
O=C(O)Cc1sc(N/N=C\c2ccccc2)nc1-c1ccccc1 | / | / | . | / | 29.0 | . | .
O=C1C=CC(=O)N1CCCCCCN1C(=O)C=CC1=O | / | / | . | / | 86.2 | 78.1 | 95.3
O=C(Cc1c[nH]c2ccccc12)NCc1ccc(Cl)cc1Cl | / | / | . | / | . | / | /
Cc1nn(C)c(C)c1S(=O)(=O)N(CC(=O)NCc1cccs1)c1ccc(C(C)C)cc1 | / | / | . | / | . | / | /
Cc1cc(C(=O)O)c(=O)[nH]c1C | . | . | . | . | . | / | /
Cc1cc(C(=O)OCC(=O)Nc2ccccc2[N+](=O)[O-])c2ccccc2n1 | / | / | . | / | 40.3 | . | .
CCn1c(SCC(=O)Nc2ccccc2)nc2c1c(=O)n(C)c(=O)n2C | . | . | . | / | . | / | /
Clc1cccc(Cl)c1/C=C/c1nc2ccccc2[nH]1 | . | . | . | . | 27.4 | 29.1 | .
Cc1cc(/C=N/n2cnnc2)c(C)n1-c1ccc(OCc2ccc(Cl)cc2)cc1 | 76.7 | . | . | . | 44.6 | 40.2 | .
COC(=O)c1sccc1NC(=O)CN(C)NS(=O)(=O)c1ccc(Cl)cc1 | . | . | . | . | . | / | /
Nc1c(C(=O)Nc2ccccc2F)sc2nc(-c3ccco3)ccc12 | . | . | . | . | 31.1 | . | .
CC1(C)CC(=O)/C(=C\c2cccc([N+](=O)[O-])c2)C(C)(C)N1 | / | / | . | / | 27.3 | 33.9 | .
CCCCn1c(SCC(=O)N2CCC(C)CC2)nc2cc(S(N)(=O)=O)ccc21 | . | . | . | . | . | / | /
CCOC(=O)C(=Cc1cc(=O)c(OC)co1)C(=O)OCC | / | / | . | / | 40.7 | 67.4 | 57.9
Cc1nnc(SCC(=O)Nc2cccc(S(=O)(=O)N(C)c3ccccc3)c2)s1 | / | / | . | / | 32.0 | 35.1 | .
SMILES | S1P2 antag | S1P2 ag | GALR2 ag | PLAP activator | GALR2 antag | GALR2 blk conf | BLA inh counter
O=C1CCN2C=Nc3cccc4ccc1c2c34 | . | . | . | . | 29.3 | . | .
Cc1ccc(OCc2nnc(SCC(=O)Nc3nccs3)n2-c2ccccc2)cc1C | . | . | . | . | . | / | /
Cn1c(=O)c2c(nc(SCC(=O)Nc3ccccc3)n2C)n(C)c1=O | / | / | . | . | 27.9 | . | .
CCCn1c(=O)c(C(=O)Nc2nnc(CC)s2)c(O)c2ccccc21 | / | / | / | . | / | / | /
Cc1cc(C)nc(SCc2ccc(C(=O)N/N=C/c3cccc(O)c3O)cc2)n1 | / | / | . | / | 28.3 | . | 27.8
CCc1cccc(C)c1NC(=O)CCCC(=O)O | . | . | . | . | . | / | /
CC(Cc1cccs1)NC(=O)Nc1ccc(F)cc1 (configuration not stated) | . | . | . | . | 28.4 | . | .
CC(NC(=O)CN(C)Cc1nc2ccccc2c(=O)[nH]1)c1ccccc1 (configuration not stated) | . | . | . | 2.3 | 35.9 | . | .
CCOC(=O)N1CCN(C(=O)c2ccc(NC(=O)c3ccc(C)cc3)cc2)CC1 | . | . | . | . | 28.0 | 30.5 | .
C/C(=N\Nc1ccc([N+](=O)[O-])cc1)c1cccc(N)c1 | . | . | . | . | 30.2 | 30.7 | .
CCCCCn1c(=NC(C)=O)c(C#N)cc2c(=O)n3ccccc3nc21 | . | . | . | . | . | / | /
NS(=O)(=O)c1ccc(CCNc2ncnc3sccc23)cc1 | . | . | . | . | . | / | /
Cc1ccc2[nH]c3c(N4CCc5ccccc5C4)ncnc3c2c1 | 82.9 | . | . | . | 53.7 | 51.5 | .
Cc1ccccc1C(=O)NNC(=O)CSc1nnc(C)n1-c1ccccc1 | / | / | . | / | . | / | /
CC1(C)CC(=O)C=C(NC2=CC3OC(c4ccccc4)OCC3OC2=O)C1 (configuration not stated) | / | / | . | / | 68.8 | 76.1 | 64.8
Cc1sc2ncnc(Oc3ccc(-n4ccnc4)cc3)c2c1C | / | / | . | . | . | / | /
CC(=O)c1ccc(N2CCN(C(=O)COc3ccc(F)cc3)CC2)c(F)c1 | / | / | . | . | 28.4 | . | .
CN(C)c1ccc(NC2=C(Cl)C(=O)c3ccccc3C2=O)cc1 | / | / | . | / | 41.2 | 48.5 | .
c1coc(-c2nc3nc4ccccc4nc3n2-c2ccc3c(c2)OCCO3)c1 | / | / | . | . | . | / | /
N#C/C(=C(/O)COC(=O)c1ccc(C#N)cc1)c1nc2ccccc2s1 | / | / | . | / | . | / | /
CNC(=O)c1cc2c(=O)n3cc(C)ccc3nc2n(Cc2ccco2)c1=N | / | / | / | . | / | / | /
CCCNC(=O)c1c(N)n(-c2ccc3c(c2)OCO3)c2nc3ccccc3nc12 | . | . | . | . | . | / | /
CCC(=O)c1ccc(N2CCN(C(=O)COc3ccc(F)cc3)CC2)c(F)c1 | . | . | . | . | . | / | /
CCS(=O)(=O)c1c([N+](=O)[O-])ncn1C | / | / | . | / | 28.1 | . | .
COc1cc(SC)ccc1C(=O)NCC1CCCO1 (configuration not stated) | . | . | . | . | . | / | /
Cc1c(C(=O)Nc2ccc3c(c2)OCCO3)sc2nc(-c3ccccc3)cn12 | . | . | . | / | . | / | /
Cc1ccc2nc(/C(C#N)=C\c3ccc(N4CCOCC4)o3)[nH]c2c1 | . | . | . | / | 28.6 | . | .
Cc1ccc(NC(=O)CCC(=O)NNC(=O)Cc2ccccc2)cc1C | . | . | . | . | . | / | /
CC(C)(C)C1=Nn2c(nnc2-c2ccccn2)SC1 | . | . | . | . | . | / | /
CCc1ccc2[nH]c(=O)c(CN(CCN(C)C)C(=O)Nc3ccccc3)cc2c1 | . | . | . | . | 27.4 | . | .
